Assay in all cases: DAPPL (digital affinity profiling via proximity ligation, sequencing); 10 mM Tris-HCl pH 7.5, 50 mM NaCl, 1 mM DTT, 4% glycerol, room temperature, 30 min; GST-TFs on glutathione beads, 16-mer random dsDNA library, 0.1% formaldehyde crosslink after washing; high values mean tight binding
The target in test [1] is T1, FEV (Homo sapiens, UniProt Q99581 1-238).
T1 sequence: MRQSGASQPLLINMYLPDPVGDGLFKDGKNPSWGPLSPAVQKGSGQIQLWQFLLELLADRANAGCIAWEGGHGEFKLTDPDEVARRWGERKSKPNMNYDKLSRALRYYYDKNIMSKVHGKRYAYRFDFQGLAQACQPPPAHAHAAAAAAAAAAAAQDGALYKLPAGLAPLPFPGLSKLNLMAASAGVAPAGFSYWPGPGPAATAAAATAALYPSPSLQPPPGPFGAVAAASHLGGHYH
The conditions noted are these: protein: recombinant; tags: N-terminal GST; dsDNA, one strand shown. Summed up: (§1)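 Sequencing on an Illumina NextSeq500 followed washing, crosslinking with 0.1% formaldehyde, proximity ligation (BsaI/T4 ligase, 1 h, 37 °C) and PCR amplification of pools that had been incubated for 30 min at room temperature with 200 nmole of a random double-stranded 16-mer DNA library in Tris/NaCl/DTT/glycerol buffer. Each pool held DNA-barcoded human transcription factors, expressed in yeast as GST fusions and captured on glutathione beads, plus a tag-only sample. Binding signal is a hexamer's read frequency for a factor divided by its frequency in the tag-only sample.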

The target of test [2] is ETV5 (Homo sapiens, UniProt P41161 1-510). The conditions noted are these: protein: recombinant; tags: N-terminal GST; dsDNA, one strand shown. The procedure, abridged: as §1
Chain of ETV5 (P41161 whole entry): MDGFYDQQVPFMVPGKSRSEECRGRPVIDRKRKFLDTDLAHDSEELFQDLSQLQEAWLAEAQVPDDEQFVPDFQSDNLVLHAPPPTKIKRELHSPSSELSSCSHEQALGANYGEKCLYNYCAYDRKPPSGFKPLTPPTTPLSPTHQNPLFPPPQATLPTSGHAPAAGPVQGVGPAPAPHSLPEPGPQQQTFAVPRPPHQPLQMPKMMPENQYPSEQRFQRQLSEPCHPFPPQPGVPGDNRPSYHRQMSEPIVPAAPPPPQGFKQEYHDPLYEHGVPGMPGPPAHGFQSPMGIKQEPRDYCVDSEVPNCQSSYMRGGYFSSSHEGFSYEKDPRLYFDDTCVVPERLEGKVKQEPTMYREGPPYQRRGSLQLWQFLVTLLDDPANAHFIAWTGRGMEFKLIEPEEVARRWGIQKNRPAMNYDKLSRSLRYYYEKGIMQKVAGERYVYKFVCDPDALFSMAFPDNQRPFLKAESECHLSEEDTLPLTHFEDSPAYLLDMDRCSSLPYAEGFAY
Test [3] has as its target HSF1 (Homo sapiens, UniProt Q00613 1-529). The conditions noted are these: protein: recombinant; tags: N-terminal GST; chain copies: 3; dsDNA, one strand shown. The procedure, abridged:
as §1

Test [4] has as its target T2, SPIC (Homo sapiens, UniProt Q8N5J4 1-248).
T2 sequence: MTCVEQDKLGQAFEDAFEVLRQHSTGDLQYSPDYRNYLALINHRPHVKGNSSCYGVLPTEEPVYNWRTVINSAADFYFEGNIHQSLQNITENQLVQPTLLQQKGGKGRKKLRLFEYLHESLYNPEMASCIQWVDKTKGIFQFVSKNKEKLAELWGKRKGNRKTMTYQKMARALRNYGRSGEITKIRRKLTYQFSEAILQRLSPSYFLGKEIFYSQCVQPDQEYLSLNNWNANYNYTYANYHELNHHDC
The conditions noted are these: protein: recombinant; tags: N-terminal GST; dsDNA, one strand shown. The procedure, abridged: as §1

Test [5] concerns the target ELF4 (Homo sapiens, UniProt Q99607 1-663). Particulars: protein: recombinant; tags: N-terminal GST; dsDNA, one strand shown. Summed up:
as §1

The target of test [6] is T3, ELK4 (Homo sapiens, UniProt P28324-2 1-405).
T3 sequence: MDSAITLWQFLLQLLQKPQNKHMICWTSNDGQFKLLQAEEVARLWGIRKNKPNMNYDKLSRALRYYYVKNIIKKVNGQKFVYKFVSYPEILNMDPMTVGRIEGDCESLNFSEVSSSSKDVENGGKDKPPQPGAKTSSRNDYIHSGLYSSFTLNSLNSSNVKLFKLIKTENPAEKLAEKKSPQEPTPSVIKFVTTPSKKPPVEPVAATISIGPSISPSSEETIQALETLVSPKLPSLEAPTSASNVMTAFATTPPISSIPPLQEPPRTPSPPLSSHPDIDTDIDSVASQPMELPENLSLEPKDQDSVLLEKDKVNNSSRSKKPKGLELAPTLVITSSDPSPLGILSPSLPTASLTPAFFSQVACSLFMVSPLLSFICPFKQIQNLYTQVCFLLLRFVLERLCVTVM
Particulars: protein: recombinant; tags: N-terminal GST; dsDNA, one strand shown. The procedure, abridged:
as §1

The target of test [7] is T4, ETV2 (Homo sapiens, UniProt O00321 1-342).
T4 sequence: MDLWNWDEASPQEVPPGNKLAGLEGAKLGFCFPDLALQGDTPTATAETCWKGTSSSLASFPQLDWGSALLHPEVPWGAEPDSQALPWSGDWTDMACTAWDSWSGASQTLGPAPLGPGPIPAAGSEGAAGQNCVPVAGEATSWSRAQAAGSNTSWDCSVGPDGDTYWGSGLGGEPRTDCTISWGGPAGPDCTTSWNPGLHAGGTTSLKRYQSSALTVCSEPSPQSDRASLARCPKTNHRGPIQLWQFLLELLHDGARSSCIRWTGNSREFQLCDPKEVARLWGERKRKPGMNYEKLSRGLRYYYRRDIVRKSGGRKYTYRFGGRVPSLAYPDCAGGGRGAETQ
Particulars: protein: recombinant; tags: N-terminal GST; dsDNA, one strand shown. Summed up:
as §1

Test [8] concerns the target T5, ELF3 (Homo sapiens, UniProt P78545 1-371).
T5 sequence: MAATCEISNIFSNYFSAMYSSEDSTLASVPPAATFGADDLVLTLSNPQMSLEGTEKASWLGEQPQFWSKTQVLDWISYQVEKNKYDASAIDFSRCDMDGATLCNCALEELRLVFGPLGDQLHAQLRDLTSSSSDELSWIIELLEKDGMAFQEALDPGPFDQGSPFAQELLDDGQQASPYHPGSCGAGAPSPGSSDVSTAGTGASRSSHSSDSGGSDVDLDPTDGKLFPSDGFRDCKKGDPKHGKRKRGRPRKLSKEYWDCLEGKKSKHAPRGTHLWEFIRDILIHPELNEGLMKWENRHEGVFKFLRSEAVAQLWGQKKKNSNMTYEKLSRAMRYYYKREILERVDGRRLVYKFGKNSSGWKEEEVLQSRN
The conditions noted are these: protein: recombinant; tags: N-terminal GST; dsDNA, one strand shown. The procedure, abridged:
as §1

For test [9], the target named is CRX (Homo sapiens, UniProt O43186 1-299). Particulars: protein: recombinant; tags: N-terminal GST; dsDNA, one strand shown. Summed up: as §1
Chain of CRX (O43186 whole entry): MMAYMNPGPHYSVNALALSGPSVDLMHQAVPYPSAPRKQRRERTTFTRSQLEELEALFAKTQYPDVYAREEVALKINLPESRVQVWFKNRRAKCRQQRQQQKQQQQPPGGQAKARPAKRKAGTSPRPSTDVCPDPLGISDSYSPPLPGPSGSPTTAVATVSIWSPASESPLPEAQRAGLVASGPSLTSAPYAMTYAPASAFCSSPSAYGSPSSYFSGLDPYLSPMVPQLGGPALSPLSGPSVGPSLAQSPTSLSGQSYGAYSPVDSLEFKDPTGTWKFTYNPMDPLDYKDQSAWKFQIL
Test [10] has as its target ETV1 (Homo sapiens, UniProt P50549 1-477). Particulars: protein: recombinant; tags: N-terminal GST; dsDNA, one strand shown. The procedure, abridged:
as §1

Test [11] addresses T6, ERF (Homo sapiens, UniProt P50548 1-548).
T6 sequence: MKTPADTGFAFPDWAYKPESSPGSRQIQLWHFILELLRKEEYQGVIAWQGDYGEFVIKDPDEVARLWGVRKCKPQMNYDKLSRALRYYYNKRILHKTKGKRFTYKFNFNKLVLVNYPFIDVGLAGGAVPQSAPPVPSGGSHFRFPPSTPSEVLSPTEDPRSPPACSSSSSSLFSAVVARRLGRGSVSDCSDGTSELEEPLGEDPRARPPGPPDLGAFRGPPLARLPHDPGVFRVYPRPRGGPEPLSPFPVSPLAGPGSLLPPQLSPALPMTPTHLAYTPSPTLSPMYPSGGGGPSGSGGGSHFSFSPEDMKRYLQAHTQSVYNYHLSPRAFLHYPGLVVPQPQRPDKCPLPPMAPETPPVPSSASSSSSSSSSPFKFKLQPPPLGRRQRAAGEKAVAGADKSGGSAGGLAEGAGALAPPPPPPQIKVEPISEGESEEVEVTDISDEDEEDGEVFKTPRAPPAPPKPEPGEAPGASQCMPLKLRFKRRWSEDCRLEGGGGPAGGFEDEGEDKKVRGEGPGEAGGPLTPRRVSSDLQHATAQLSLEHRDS
The conditions noted are these: protein: recombinant; tags: N-terminal GST; dsDNA, one strand shown. Summed up: as §1

The target of test [12] is T7, ETV3L (Homo sapiens, UniProt Q6ZN32 1-361).
T7 sequence: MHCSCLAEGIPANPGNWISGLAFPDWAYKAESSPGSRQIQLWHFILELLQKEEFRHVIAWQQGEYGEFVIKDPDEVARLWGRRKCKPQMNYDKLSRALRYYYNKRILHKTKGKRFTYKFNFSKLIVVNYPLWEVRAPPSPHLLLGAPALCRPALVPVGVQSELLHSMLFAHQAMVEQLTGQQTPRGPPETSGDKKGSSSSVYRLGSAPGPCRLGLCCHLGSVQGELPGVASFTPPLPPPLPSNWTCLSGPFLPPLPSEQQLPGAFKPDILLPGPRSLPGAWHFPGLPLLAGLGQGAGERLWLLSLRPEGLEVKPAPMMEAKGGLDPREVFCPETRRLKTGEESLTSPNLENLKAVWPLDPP
The conditions noted are these: protein: recombinant; tags: N-terminal GST; dsDNA, one strand shown. The procedure, abridged:
as §1

The target in test [13] is T8, ETS2 (Homo sapiens, UniProt P15036 1-469).
T8 sequence: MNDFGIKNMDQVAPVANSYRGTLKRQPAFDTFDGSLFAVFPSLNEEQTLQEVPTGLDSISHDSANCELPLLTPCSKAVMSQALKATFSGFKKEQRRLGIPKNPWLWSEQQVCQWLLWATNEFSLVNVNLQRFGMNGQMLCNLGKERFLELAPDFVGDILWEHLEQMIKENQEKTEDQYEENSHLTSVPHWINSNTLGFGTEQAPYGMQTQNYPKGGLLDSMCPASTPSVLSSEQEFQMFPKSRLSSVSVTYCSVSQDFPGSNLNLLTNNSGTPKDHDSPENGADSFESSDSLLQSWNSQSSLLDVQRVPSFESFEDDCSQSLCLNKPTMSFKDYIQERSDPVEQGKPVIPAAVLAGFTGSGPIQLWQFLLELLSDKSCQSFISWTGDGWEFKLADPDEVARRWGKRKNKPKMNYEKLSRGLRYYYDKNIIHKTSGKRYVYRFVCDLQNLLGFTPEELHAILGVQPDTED
The conditions noted are these: protein: recombinant; tags: N-terminal GST; dsDNA, one strand shown. The procedure, abridged: as §1

In test [14] the target is T9, SPDEF (Homo sapiens, UniProt O95238 1-335).
T9 sequence: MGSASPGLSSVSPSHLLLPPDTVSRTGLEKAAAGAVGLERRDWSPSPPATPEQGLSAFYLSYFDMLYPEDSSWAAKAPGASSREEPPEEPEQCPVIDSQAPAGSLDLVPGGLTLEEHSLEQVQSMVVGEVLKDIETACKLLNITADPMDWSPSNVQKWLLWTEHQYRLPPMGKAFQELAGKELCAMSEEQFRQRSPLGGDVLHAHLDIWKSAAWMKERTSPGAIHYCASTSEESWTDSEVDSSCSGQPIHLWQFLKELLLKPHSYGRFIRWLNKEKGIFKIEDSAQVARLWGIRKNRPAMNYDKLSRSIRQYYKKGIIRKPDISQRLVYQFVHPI
Particulars: protein: recombinant; tags: N-terminal GST; dsDNA, one strand shown. The procedure, abridged: as §1

Test [15] concerns the target T10, ETV7 (Homo sapiens, UniProt Q9Y603 1-341).
T10 sequence: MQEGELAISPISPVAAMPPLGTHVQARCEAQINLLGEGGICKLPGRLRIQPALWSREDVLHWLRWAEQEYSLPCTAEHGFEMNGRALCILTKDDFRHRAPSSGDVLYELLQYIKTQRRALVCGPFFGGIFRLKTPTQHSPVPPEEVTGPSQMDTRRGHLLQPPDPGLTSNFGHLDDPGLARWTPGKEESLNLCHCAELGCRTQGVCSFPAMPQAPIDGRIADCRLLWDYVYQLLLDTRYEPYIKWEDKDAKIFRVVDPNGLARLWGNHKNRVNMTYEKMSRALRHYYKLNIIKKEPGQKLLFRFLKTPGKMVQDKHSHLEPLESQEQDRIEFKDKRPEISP
Particulars: protein: recombinant; tags: N-terminal GST; dsDNA, one strand shown. The procedure, abridged: as §1

Test [16] addresses T11, ELF5 (Homo sapiens, UniProt Q9UKW6-2 1-255).
T11 sequence: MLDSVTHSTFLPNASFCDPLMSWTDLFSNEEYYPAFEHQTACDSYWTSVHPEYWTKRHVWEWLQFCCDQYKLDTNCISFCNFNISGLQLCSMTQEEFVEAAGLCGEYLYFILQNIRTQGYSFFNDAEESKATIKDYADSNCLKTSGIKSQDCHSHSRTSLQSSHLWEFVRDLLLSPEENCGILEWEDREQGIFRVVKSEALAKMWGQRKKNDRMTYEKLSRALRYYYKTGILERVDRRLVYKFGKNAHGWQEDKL
The conditions noted are these: protein: recombinant; tags: N-terminal GST; dsDNA, one strand shown. Summed up: as §1

Test [17] addresses T12, ETV3 (Homo sapiens, UniProt P41162-2 1-143).
T12 sequence: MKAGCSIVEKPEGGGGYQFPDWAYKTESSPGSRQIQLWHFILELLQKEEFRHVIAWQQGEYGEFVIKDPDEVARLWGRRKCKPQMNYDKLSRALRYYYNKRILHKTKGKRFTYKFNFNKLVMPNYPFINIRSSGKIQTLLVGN
The conditions noted are these: protein: recombinant; tags: N-terminal GST; dsDNA, one strand shown. The procedure, abridged:
as §1

The target in test [18] is ETV6 (Homo sapiens, UniProt P41212 1-452). Particulars: protein: recombinant; tags: N-terminal GST; dsDNA, one strand shown. The procedure, abridged: as §1
Chain of ETV6 (P41212 whole entry): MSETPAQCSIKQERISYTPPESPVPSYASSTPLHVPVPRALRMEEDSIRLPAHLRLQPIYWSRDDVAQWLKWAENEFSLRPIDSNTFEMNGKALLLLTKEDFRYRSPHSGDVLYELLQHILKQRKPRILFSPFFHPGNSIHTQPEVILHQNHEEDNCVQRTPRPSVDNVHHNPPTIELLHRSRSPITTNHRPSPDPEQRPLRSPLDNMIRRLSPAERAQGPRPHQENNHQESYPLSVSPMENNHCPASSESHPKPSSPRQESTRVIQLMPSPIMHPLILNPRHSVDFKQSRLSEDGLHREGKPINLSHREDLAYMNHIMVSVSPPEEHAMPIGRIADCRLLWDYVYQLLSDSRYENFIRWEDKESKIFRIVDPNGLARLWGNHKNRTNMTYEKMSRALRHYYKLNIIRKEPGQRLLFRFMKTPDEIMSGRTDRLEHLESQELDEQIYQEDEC

This passage reports binding signal results from PMC7862700, “An all-to-all approach to the identification of sequence-specific readers for epigenetic DNA modifications on cytosine”.

Chain of HSF1 (Q00613 whole entry): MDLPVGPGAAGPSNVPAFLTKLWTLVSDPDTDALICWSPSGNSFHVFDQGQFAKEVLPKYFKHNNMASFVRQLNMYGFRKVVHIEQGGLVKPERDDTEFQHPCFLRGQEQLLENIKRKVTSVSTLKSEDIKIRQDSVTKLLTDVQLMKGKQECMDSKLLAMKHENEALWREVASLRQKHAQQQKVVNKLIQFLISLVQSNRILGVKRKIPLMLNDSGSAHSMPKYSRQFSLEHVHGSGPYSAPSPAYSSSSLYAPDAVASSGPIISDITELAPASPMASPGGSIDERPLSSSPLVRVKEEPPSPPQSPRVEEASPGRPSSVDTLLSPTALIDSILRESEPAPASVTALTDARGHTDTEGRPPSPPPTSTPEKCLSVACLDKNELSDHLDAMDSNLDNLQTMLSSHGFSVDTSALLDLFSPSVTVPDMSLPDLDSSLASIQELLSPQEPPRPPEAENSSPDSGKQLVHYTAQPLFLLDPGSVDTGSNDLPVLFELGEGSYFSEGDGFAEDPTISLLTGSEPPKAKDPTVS
Chain of ETV1 (P50549 whole entry): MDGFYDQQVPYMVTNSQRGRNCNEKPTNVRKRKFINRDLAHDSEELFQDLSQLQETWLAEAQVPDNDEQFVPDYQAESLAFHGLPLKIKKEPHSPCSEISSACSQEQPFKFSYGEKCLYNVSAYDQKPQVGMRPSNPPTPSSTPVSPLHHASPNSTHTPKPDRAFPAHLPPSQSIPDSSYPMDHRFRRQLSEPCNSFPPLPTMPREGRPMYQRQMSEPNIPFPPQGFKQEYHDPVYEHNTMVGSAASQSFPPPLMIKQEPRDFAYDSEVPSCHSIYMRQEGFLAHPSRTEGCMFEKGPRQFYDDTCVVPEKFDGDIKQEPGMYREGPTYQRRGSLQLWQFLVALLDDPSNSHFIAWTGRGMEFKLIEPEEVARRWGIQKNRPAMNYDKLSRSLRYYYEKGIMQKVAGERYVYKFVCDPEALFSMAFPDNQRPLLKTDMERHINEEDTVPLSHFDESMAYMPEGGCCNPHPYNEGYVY
Chain of ELF4 (Q99607 whole entry): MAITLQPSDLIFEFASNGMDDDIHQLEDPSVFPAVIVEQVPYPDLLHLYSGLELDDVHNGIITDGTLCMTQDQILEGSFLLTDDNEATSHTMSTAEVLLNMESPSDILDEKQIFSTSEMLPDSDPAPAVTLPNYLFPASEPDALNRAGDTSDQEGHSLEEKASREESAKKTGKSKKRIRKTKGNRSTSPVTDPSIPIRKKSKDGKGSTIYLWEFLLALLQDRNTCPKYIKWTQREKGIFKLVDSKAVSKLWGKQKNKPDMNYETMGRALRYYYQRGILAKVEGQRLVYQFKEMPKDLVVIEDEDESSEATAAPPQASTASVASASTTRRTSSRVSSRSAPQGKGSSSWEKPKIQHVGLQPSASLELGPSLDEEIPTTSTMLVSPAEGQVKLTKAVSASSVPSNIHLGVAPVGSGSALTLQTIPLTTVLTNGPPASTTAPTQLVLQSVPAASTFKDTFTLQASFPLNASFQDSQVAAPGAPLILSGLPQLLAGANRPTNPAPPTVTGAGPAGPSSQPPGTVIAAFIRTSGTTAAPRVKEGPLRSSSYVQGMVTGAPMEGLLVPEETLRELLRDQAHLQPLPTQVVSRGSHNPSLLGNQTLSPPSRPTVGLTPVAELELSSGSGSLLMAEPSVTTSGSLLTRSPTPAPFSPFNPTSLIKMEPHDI

As to ACTCCG, the binding signal in test [1] was 1.49 fold enrichment (6-mer frequency, TF over GST control); in test [2], 1.44 fold enrichment (6-mer frequency, TF over GST control); in [3], 1.16 fold enrichment (6-mer frequency, TF over GST control); in [4], 1.35 fold enrichment (6-mer frequency, TF over GST control); in test [5], 1.58 fold enrichment (6-mer frequency, TF over GST control); in test [6] it was 1.4 fold enrichment (6-mer frequency, TF over GST control). The binding signal in test [7] was 1.4 fold enrichment (6-mer frequency, TF over GST control); in test [8], 1.33 fold enrichment (6-mer frequency, TF over GST control); in [9], 1.04 fold enrichment (6-mer frequency, TF over GST control); in [10], 1.47 fold enrichment (6-mer frequency, TF over GST control); in [11] it was 1.37 fold enrichment (6-mer frequency, TF over GST control); in test [12] it was 1.52 fold enrichment (6-mer frequency, TF over GST control). The binding signal was 1.46 fold enrichment (6-mer frequency, TF over GST control) in [13]; 1.59 fold enrichment (6-mer frequency, TF over GST control) in test [14]; 1.4 fold enrichment (6-mer frequency, TF over GST control) in test [15]; 1.32 fold enrichment (6-mer frequency, TF over GST control) in test [16]; 1.51 fold enrichment (6-mer frequency, TF over GST control) in test [17]; 1.47 fold enrichment (6-mer frequency, TF over GST control) in [18].
